Screens deposited in PubChem by National Center for Advancing Translational Sciences (NCATS).
TDP1 inh = TDP1 (human) enzyme inhibition | Q9NUW8 | AID 485290 | 0.28% of 350,000 active | recombinant TDP1, AlphaScreen DNA substrate cleavage | Potency, µM (highest dose often 130 µM), without a hit: top-dose activity change, negative = inhibition, actives largely listed as inhibitors; further: potency means the concentration at half of the fitted maximal effect; on the % scale 0 is the no-effect control and ±100 the full control effect; nearly all actives have a fitted effect of over 40% in size
Target sequence (Q9NUW8 whole entry, looked up): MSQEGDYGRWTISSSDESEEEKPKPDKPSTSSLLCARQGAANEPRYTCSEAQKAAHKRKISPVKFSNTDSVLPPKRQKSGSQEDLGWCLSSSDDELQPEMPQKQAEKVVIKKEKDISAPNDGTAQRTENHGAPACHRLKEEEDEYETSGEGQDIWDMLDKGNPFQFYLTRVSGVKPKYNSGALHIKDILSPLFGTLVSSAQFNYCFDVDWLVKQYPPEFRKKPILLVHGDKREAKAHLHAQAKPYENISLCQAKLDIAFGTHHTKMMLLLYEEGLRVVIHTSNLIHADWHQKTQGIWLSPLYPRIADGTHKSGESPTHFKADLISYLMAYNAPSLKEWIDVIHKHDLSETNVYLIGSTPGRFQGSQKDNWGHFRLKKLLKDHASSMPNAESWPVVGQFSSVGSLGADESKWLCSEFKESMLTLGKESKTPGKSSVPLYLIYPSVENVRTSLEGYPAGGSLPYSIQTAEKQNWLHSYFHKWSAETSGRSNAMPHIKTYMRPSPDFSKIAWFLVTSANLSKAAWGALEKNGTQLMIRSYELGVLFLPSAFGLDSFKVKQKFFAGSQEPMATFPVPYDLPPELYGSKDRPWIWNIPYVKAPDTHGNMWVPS
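E. coli-derived human Tdp1, 1 nM final. Cpd preinc 15 min RT; substrate 15 nM final, 5 min RT; AS bead mix 10 ug/ml final, 10 min RT. Signal loss = tyrosine-FITC cleavage. No-enzyme wells = max signal.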
DT40 TDP1 no CPT = qHTS for Inhibitors of human tyrosyl-DNA phosphodiesterase 1 (TDP1): qHTS in cells in absence of CPT; 15% of 420,000 active; DT40 Tdp1-/- hTDP1 cells, no CPT, ATP luminescence, 48 h; AID 686978, 2013; Potency, µM (series often up to 46.2 µM), without a hit: at the highest dose activity change, negative = growth inhibition, hits mostly inhibitors; further: potency means the concentration at half of the fitted maximal effect; on the % scale 0 is the no-effect control and ±100 the full control effect; nearly all actives have a fitted effect of over 55% in size
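Luminescent ATP content (CellTiter-Glo) served as the growth readout. Knockout chicken DT40 cells expressing human TDP1 were exposed to compounds without camptothecin for a minimum 48 hr at 37 °C.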
HepG2 tox = counter-screen for TGF-b inhibitors: cytotoxicity in HepG2 cells. HepG2 CAGA-GFP viability, ATP luminescence, 18 h. Potency, µM (highest dose often 46.1 µM), inactives show at the top dose activity change, negative = cytotoxicity, most hits filed as cytotoxic. 0.76% of 410,000 active. AID 588856; further: potency means the concentration at half of the fitted maximal effect
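HepG2 CAGA-GFP cells (1000/well, DMEM with 1% FBS) received compound, then TGF-beta at 500 pg/mL final, and were incubated 18 hours at 37 degrees C. Viability was read by CellTiter-Glo luminescence. Media-only wells were set as complete cell-killing and DMSO as no toxicity.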
DT40 TDP1 CPT = DT40-hTDP1 cell growth loss with CPT | 12% of 420,000 active | Potency, µM (titrated, usually from 46.2 µM), for the others: top-dose activity change, negative = growth inhibition, hits mostly inhibitors | chicken DT40 Tdp1-/-;hTDP1 cells + 20 nM CPT, ATP luminescence, 48 h; further: potency means the concentration at half of the fitted maximal effect; on the % scale 0 is the no-effect control and ±100 the full control effect; nearly all actives have a fitted effect of over 55% in size
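Cell growth measured by CellTiter-Glo luminescence after a minimum 48 h, 37 C compound exposure with 20 nM CPT in Tdp1-knockout DT40 cells stably expressing hTDP1, seeded 400/well; qHTS titration format.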
TGFb SMAD3 inh = inhibitors of TGF-b signaling; HepG2 CAGA-GFP TGF-b/SMAD3 reporter, GFP fluorescence, 18 h; TGF-beta stimulated, 500 pg/mL final; Potency, µM (top dose mostly 46.1 µM), for the others: at the top dose activity, negative = inhibition, usual class: inhibitors; 1.2% of 410,000 active; further: potency means the concentration at half of the fitted maximal effect; on the % scale 0 is the no-effect control and ±100 the full control effect; nearly all actives have a fitted effect of over 65% in size
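Using HEPG2 CAGA-GFP reporter cells at 1000 cells/well, we pinned test compounds, stimulated with recombinant TGF-beta (500 pg/mL final) and measured total well GFP after 18 h.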
IL1B secr inh = blocks inflammasome-driven IL-1 beta release; THP-1 LPS/ATP IL-1B secretion, AlphaLISA, 16 h; hits give low values; activity change, % at 57.5 µM; 4.7% of 360,000 active; AID 743279; in the data active means activity change below about -50%; inconclusive means mostly about -30% to -49%; further: on the % scale 0 is the no-effect control and ±100 the full control effect
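Secreted IL-1B measured by AlphaLISA bead assay after 16 h compound exposure of THP-1 cells; compounds (final up to 57.5 uM) added 1 h before LPS (250 ng/mL) and ATP (1.25 mM) stimulation; lower signal means less secretion.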
Active calls of the source: *; [ ] = dose if it differs, or a comment. The list is not random: actives were taken first. Their share in the collection is about 18%. Unless noted, the call rests on the fitted dose curve; in most records, active means well fitted curve in the direction sought with a large enough effect; inconclusive means small, poorly fitted or top-dose-only effect, or another doubt; inactive means no such curve, though single readings can be large; an effect the other way counts as inactive or inconclusive.

What do the screens show for `COc1ccc(OC(F)(F)F)cc1CC1(C)C(=O)Nc2c(Cl)ccc(Cl)c21` (configuration not stated)?
DT40 TDP1 no CPT: inconclusive; HepG2 tox: -98%; DT40 TDP1 CPT: inconclusive; TGFb SMAD3 inh: inconclusive; IL1B secr inh: -11

How did CN(C)c1ccccc1C(=O)N1CCCC(C(=O)c2ccc3ccccc3c2)C1 (configuration not stated) do in these assays?
TDP1 inh: 3%; DT40 TDP1 no CPT: 23µM*; HepG2 tox: -24%; DT40 TDP1 CPT: inconclusive; TGFb SMAD3 inh: inconclusive; IL1B secr inh: -8

Results for Cn1c(CCC(=O)Nc2cc(S(C)(=O)=O)ccc2Cl)nc2cc(S(=O)(=O)N3CCOCC3)ccc21 ?
DT40 TDP1 no CPT: -3%; HepG2 tox: 2%; DT40 TDP1 CPT: 5%; TGFb SMAD3 inh: -18%; IL1B secr inh: -11

How did CCN(CC)S(=O)(=O)c1ccc(OC)c(NC(=O)CSCc2c(C)noc2C)c1 do in these assays?
TDP1 inh: -1%; DT40 TDP1 no CPT: 23µM*; HepG2 tox: -14%; DT40 TDP1 CPT: inconclusive; TGFb SMAD3 inh: 9%; IL1B secr inh: -23

Results for CC(C)CCn1c2ccccc2c2cc(CC(N)=O)ccc21 ?
TDP1 inh: 0%; DT40 TDP1 no CPT: 23µM*; HepG2 tox: -19%; DT40 TDP1 CPT: inconclusive; TGFb SMAD3 inh: -19%; IL1B secr inh: -11

Results for COc1ccc(C(=O)N/N=C/c2cc(Br)ccc2O)cc1OC ?
DT40 TDP1 no CPT: 3.3µM*; HepG2 tox: -19%; DT40 TDP1 CPT: 2.3µM*; TGFb SMAD3 inh: -8%; IL1B secr inh: 124

How did COc1ccc2c(c1)c(N1CCCC1=O)c(C(=O)Nc1ccc(Cl)cc1C)n2C do in these assays?
TDP1 inh: 3%; HepG2 tox: -9%; TGFb SMAD3 inh: 13%

What do the screens show for `CC1Cc2ccccc2N1CC(=O)Nc1cc(S(=O)(=O)N2CCOCC2)ccc1Cl` (configuration not stated)?
DT40 TDP1 no CPT: 23µM*; HepG2 tox: -27%; DT40 TDP1 CPT: inconclusive; TGFb SMAD3 inh: -2%; IL1B secr inh: -5

Results for Cc1ccccc1C1=NC(C(F)(F)F)(C(F)(F)F)c2c(n(C)c(=O)n(C)c2=O)N1 ?
TDP1 inh: -5%; DT40 TDP1 no CPT: 23µM*; HepG2 tox: -18%; DT40 TDP1 CPT: inconclusive; TGFb SMAD3 inh: -13%; IL1B secr inh: -5

Results for COc1ccc(C(CC(=O)O)NC(=O)c2ccccc2[N+](=O)[O-])cc1 (configuration not stated) ?
DT40 TDP1 no CPT: 0%; HepG2 tox: -4%; DT40 TDP1 CPT: -5%; TGFb SMAD3 inh: 2%; IL1B secr inh: 23

What do the screens show for `CC1(C(=O)NS(=O)(=O)c2ccc3c(c2)CCO3)CCN1C(=O)C1(c2ccc(Cl)cc2)CC1` (configuration not stated)?
DT40 TDP1 no CPT: -12%; HepG2 tox: -4%; DT40 TDP1 CPT: -21%; TGFb SMAD3 inh: 4%; IL1B secr inh: 31

How did CN(Cc1ccccc1Br)C(=O)CSc1nnnn1C1CC1 do in these assays?
TDP1 inh: 0%; DT40 TDP1 no CPT: inconclusive; HepG2 tox: -32%; DT40 TDP1 CPT: -2%; TGFb SMAD3 inh: -17%; IL1B secr inh: -2

Results for Cc1ccc(C(=O)c2cnc3ccccc3c2-c2ccccc2)cc1 ?
TDP1 inh: 4%; DT40 TDP1 no CPT: 23µM*; HepG2 tox: -21%; DT40 TDP1 CPT: inconclusive; TGFb SMAD3 inh: -33%; IL1B secr inh: -10

Results for NCCCNCCCCNCCCN ?
TDP1 inh: 1%; DT40 TDP1 no CPT: inconclusive; HepG2 tox: -17%; DT40 TDP1 CPT: 5%; TGFb SMAD3 inh: -7%; IL1B secr inh: -4

Results for CCN(CC)S(=O)(=O)c1cccc(C(=O)Nc2cc(C)nn2-c2ccccc2)c1 ?
TDP1 inh: 0%; DT40 TDP1 no CPT: inconclusive; HepG2 tox: -8%; DT40 TDP1 CPT: 2%; TGFb SMAD3 inh: 14%; IL1B secr inh: 22

How did C[C@]12CCC(O)CC1=CCC1C2CC[C@]2(C)/C(=N\NC(N)=S)CCC12 (some centres not stated) do in these assays?
DT40 TDP1 no CPT: -21%; HepG2 tox: -3%; DT40 TDP1 CPT: -13%; TGFb SMAD3 inh: 7%; IL1B secr inh: 2

Results for Cc1ccc(S(=O)(=O)N2CCN(C(=O)COC(=O)c3ccc(Cl)nc3)CC2)c(C)c1 ?
TDP1 inh: -1%; DT40 TDP1 no CPT: -28%; HepG2 tox: -4%; DT40 TDP1 CPT: 0%; TGFb SMAD3 inh: 15%; IL1B secr inh: 18

Results for Cc1cc(C(F)(F)F)n2nc(-c3cnn(C)c3C(F)(F)F)c(Cl)c2n1 ?
TDP1 inh: 2%; DT40 TDP1 no CPT: -22%; HepG2 tox: -55%; DT40 TDP1 CPT: -19%; TGFb SMAD3 inh: 36%; IL1B secr inh: 6

How did CCn1c2ccccc2c2cc(NC(=O)c3cccc([N+](=O)[O-])c3)ccc21 do in these assays?
TDP1 inh: 5%; DT40 TDP1 no CPT: 21µM*; HepG2 tox: -9%; DT40 TDP1 CPT: 21µM*; TGFb SMAD3 inh: 1%; IL1B secr inh: -13

How did O=C(N/N=C/c1ccncc1)c1cc2c(ccc3ccccc32)o1 do in these assays?
DT40 TDP1 no CPT: -7%; HepG2 tox: -40%; DT40 TDP1 CPT: 6%; TGFb SMAD3 inh: 17%; IL1B secr inh: -3

How did COc1ccccc1-c1c(C)nn2c(N3CCN(c4cccc(Cl)c4)CC3)cc(C)nc12 do in these assays?
TDP1 inh: 4%; DT40 TDP1 no CPT: 7%; HepG2 tox: -7%; DT40 TDP1 CPT: -1%; TGFb SMAD3 inh: -12%

How did CC(CNC(=O)Cn1c(-c2cccs2)cc2ccccc21)c1ccccc1 (configuration not stated) do in these assays?
TDP1 inh: 2%; DT40 TDP1 no CPT: inconclusive; HepG2 tox: -19%; DT40 TDP1 CPT: 21µM*; TGFb SMAD3 inh: -28%

What do the screens show for `Cc1ccc2[nH]c(=O)c(CN(CC3CCCO3)C(=S)NCc3ccco3)cc2c1` (configuration not stated)?
TDP1 inh: -14%; DT40 TDP1 no CPT: 21µM*; HepG2 tox: -28%; DT40 TDP1 CPT: inconclusive; TGFb SMAD3 inh: inconclusive; IL1B secr inh: inconclusive

Results for CCOC(=O)N1CCC(Nc2ncnc3c2cnn3-c2ccccc2)CC1 ?
TDP1 inh: 0%; DT40 TDP1 no CPT: 11µM*; HepG2 tox: -23%; DT40 TDP1 CPT: inconclusive; TGFb SMAD3 inh: -21%; IL1B secr inh: -9
